Sampled rows, rich in hits. Any-hit rate of the full collection: about 21%.
Pf growth 48h: Primary qHTS for delayed death inhibitors of the malarial parasite plastid, 48 hour incubation | P. falciparum luciferase growth in erythrocytes, 48 h | Potency, µM (doses to about 28.7 µM), usual class: inhibitors | hit rate 5.9% among 310,000
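First compound was added to culture medium, then infected red cells at 0.1% parasitemia and 2% hematocrit (final). After incubation at 37 C under 5% CO2, luciferase detection reagent was dispensed and light output recorded.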
Pf growth 96h: Primary qHTS for delayed death inhibitors of the malarial parasite plastid, 96 hour incubation | P. falciparum luciferase reporter growth, 96 h | hit rate 6.9% among 320,000 | Potency, µM (series often up to 28.7 µM), actives largely listed as inhibitors | AID 504834, 2011
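Compounds incubated with erythrocytes infected by luciferase-expressing P. falciparum (2% hematocrit, 0.05% parasitemia final) for 96 hours, 37 C in 5% CO2. Growth inhibition scored as decreased luciferase luminescence.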
Cycloheximide cs: Cycloheximide Counterscreen for Small Molecule Inhibitors of Shiga Toxin | cell reporter, cycloheximide protein synthesis inhibition counterscreen | max response, % | hit rate 12% among 300,000; in the data active = max response mostly above about 13%, no sharp cut-off; inactive = mostly below about 14%; note: read at 38.3 µM for the half of the compounds with a filed dose
HCV inhibitor: qHTS Assay for Inhibitors of Hepatitis C Virus (HCV); Huh7.5.1 HCVcc-Cre infection, luciferase reporter, 44 h; Potency, µM (top dose mostly 41.8 µM), actives largely listed as inhibitors; hit rate 3.4% among 340,000
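A cell-based infection assay in which seeded cells (1,000 per well) receive test compound after 4 h, are inoculated with HCVcc-Cre at approximately 0.5 moi, and are incubated 44 h before luminescence detection.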
AMA1 RON2 block: qHTS for Inhibitors of AMA1-RON; Towards Development of Antimalarial Drug Lead: Primary Screen. Plasmodium falciparum AMA1 (3D7) - RON2 peptide interaction. Potency, µM (series often up to 58.2 µM), actives largely listed as inhibitors. AlphaScreen AMA1-biotinylated RON2 peptide binding. hit rate 0.2% among 360,000; note: nearly all actives have a fitted effect of over 45% in size
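AMA1 (3D7) with his tag at 25 nM final met compounds first, then biotinylated RON2 peptide at 25 nM; detection used donor plus acceptor beads, 10 µg/mL apiece, read by AlphaScreen after 30 min at room temperature.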
Shiga toxin inh: A qHTS for Small Molecule Inhibitors of Shiga Toxin; Vero cells, Shiga toxin protein synthesis inhibition reporter; inhibition, % at 38.7 µM; hit rate 9.2% among 290,000; in the data active = inhibition mostly above about 28%, no sharp cut-off; inactive = mostly below about 43%
Hits are given with their value; . = inactive; ? = inconclusive; / = no result given; [ ] = remark or other dose. Unless noted, calls come from the whole dose curve; as a rule, active = well fitted curve in the direction sought with a large enough effect; inconclusive = small, poorly fitted or top-dose-only effect, or another doubt; inactive = no such curve, though single readings can be large; an effect the other way counts as inactive or inconclusive.

SMILES	Pf growth 48h	Pf growth 96h	Cycloheximide cs	HCV inhibitor	AMA1 RON2 block	Shiga toxin inh
COc1ccc(NC(=O)Nc2cc3oc4ccccc4c3cc2OC)cc1	.	?	.	?	.	.
O=C(O)CN(CC(=O)O)c1ccccc1OCCOc1ccccc1N(CC(=O)O)CC(=O)O	/	/	.	/	/	.
CN(CC1CCOCC1)C(=O)CC1C(=O)NCCN1CC1CCCCC1 (centres undefined)	.	?	.	.	.	.
CCOC(=O)c1c(NC(=O)COC(=O)C2CCC2)sc(C(=O)N(C)C)c1C	.	.	/	.	.	/
Cc1cccc(C)c1OCc1cc(C(=O)NC2CCC(O)CC2)no1 (centres undefined)	.	?	.	.	.	.
COCCNC(=O)C(OC(=O)c1cc2oc(C)cc2n1C)C(C)C (centres undefined)	.	?	.	.	.	.
CCOC(=O)N1CCC(NC(=O)c2cc(COc3c(C)cccc3C)on2)CC1	?	.	14	?	.	.
Cc1c(C(=O)NCc2ccccc2C(F)(F)F)sc(=O)n1Cc1ccc(F)cc1	/	/	/	/	.	/
N/C(=N\OC(=O)COc1ccc(Br)cc1)c1cccnc1	.	.	.	.	.	.
O=C(OCc1c(-c2ccccc2)ncc2ccccc12)N1CCOCC1	.	?	/	?	.	/
COc1ccccc1C(=O)NCCC(=O)NCc1ccncc1	.	.	/	.	.	/
O=c1c(-c2ccc(F)cc2)coc2cc(O)ccc12	.	.	32	.	.	114
NC(=O)c1cccc(-c2cnc3c(Nc4cccc(OC(F)(F)C(F)F)c4)nccn23)c1	/	/	/	/	.	/
CCN(CC)CCN(C)Cc1nc(C(c2ccccc2)c2ccccc2)no1	?	9.3µM	.	.	.	.
COc1ccccc1N1CCN(Cc2cc(=O)oc3cc(C)ccc23)CC1	/	/	/	/	.	/
Oc1ccc(Br)cc1/C=N/NC(=S)NCCc1ccccc1	4.65µM	2.33µM	.	10µM	.	.
CN(C(=O)c1ccncc1)c1nnc(-c2cnccn2)s1	.	.	.	.	.	.
Cc1ccnc2nc(C(=O)OCC(=O)N(Cc3ccccc3)C(C)C)nn12	/	/	/	.	.	/
CN(CCCC(=O)NC1CC(C)(C)NC(C)(C)C1)S(=O)(=O)c1ccc([N+](=O)[O-])cc1	.	?	.	.	.	.
CCn1c(SCC(N)=O)nc2sc3c(c2c1=O)CCN(C)C3	1.3µM	?	.	.	.	.
Cc1ccc(-n2ncc(C#N)c2/N=C/N2CCN(C)CC2)cc1	.	/	.	.	.	.
CCOc1ccc(C2=CSC3=NCCN23)cc1	?	.	.	.	.	.
COc1ccc(C(C)(O)c2nc(-c3cnc4ccccc4c3)cs2)cc1 (centres undefined)	/	/	/	/	.	/
CCCCN1C[C@H](C)[C@@H](CC(=O)NC)C1=O	/	/	/	/	.	/
O=C(Nc1ccccc1Cl)c1ccc(S(=O)(=O)NCC2CCCO2)cc1 (centres undefined)	.	?	.	.	.	.
SMILES	Pf growth 48h	Pf growth 96h	Cycloheximide cs	HCV inhibitor	AMA1 RON2 block	Shiga toxin inh
CC(=O)Oc1ccc(Cn2cnc3cc4ccccc4cc32)cc1	.	.	14.8	.	.	.
Cc1ccc(NC(=O)CN2CCN(C)CC2)cc1Br	.	.	.	.	?	.
COc1cccc(C(=O)Nc2ccc3c(c2)n(C)c(=O)n3C)c1	.	?	.	.	.	.
OCCN1CCN(c2nc(NCc3ccco3)c3ccccc3n2)CC1	?	9.28µM	.	?	.	.
C=CCNC(=O)CN1CCC(n2c(C)nc3cc(C(F)(F)F)ccc32)CC1	/	.	.	.	.	.
COc1cnc(-c2ccccn2)nc1Oc1c(C)cccc1C	12µM	0.21µM	.	?	.	.
CC1(C(=O)NCc2ccccc2)CN(S(C)(=O)=O)CC(=O)N1Cc1cccs1 (centres undefined)	/	/	/	/	.	/
O=C(/C=C/c1ccccc1)Nc1ccc(CN2CCOCC2)cc1	.	.	47	.	.	35
C/C(=N\NC(=O)COc1ccccc1)c1cccs1	.	.	53.6	.	.	70.1
CC[C@H](C)[C@H](NC(=O)[C@H](CCCNC(=N)N)NC(=O)[C@@H]1CCCN1C(=O)[C@H](Cc1ccccc1)NC(=O)[C@H](Cc1cnc[nH]1)NC(=O)[C@H](CCCNC(=N)N)NC(=O)[C@@H](NC(=O)[C@H](C)NC(=O)[C@H](CCC(=O)O)NC(=O)[C@H](CC(N)=O)NC(=O)[C@@H](N)CCCCN)C(C)C)C(=O)N[C@@H](Cc1c[nH]c2ccccc12)C(=O)N[C@@H](CC(C)C)C(=O)O	/	/	.	/	/	.
CN(C)S(=O)(=O)c1ccc(C(=O)Nc2ccc(F)cc2F)cc1	.	.	.	.	.	.
O=[N+]([O-])c1cc2c(cc1CN1CCN(c3ccccc3)CC1)OCO2	.	?	34.9	.	.	/
Cc1c(Cl)cnc(NC(=O)COC(=O)c2ccc3ncsc3c2)c1Cl	.	.	34	.	.	60
CCOc1cc(C2C(C(=O)O)c3cc(OCC)c(OCC)cc3C(=O)N2C)ccc1O (centres undefined)	.	12µM	.	.	.	.
COCC1CCN(C(=O)CCc2nnc(C3(c4ccc(Cl)cc4)CCC3)o2)CC1	?	.	15	/	.	.
O=C(c1cc2cc(Br)ccc2[nH]1)N1CCc2ccccc21	?	1.5µM	19	.	.	.
O=C(NCCOCCOCCNC(=O)c1cccnc1)c1cccnc1	.	.[5.75 µM]	16.7	.	.	.
COc1ccc(S(=O)(=O)N2CCOCC2)cc1NC(=O)c1ccc(-n2nc(C)cc2C)cc1	10µM	?	.	.	.	.
O=C(NNC(=S)NC(=O)c1cccnc1)c1ccc(Cl)cc1	?	.	19	?	.	.
CCCN(CC(=O)Nc1ccccc1C)C(=O)c1ccc(S(=O)(=O)N2CCCCCC2)cc1	?	?	.	.	.	.
O=C(CNc1ccc(C(F)(F)F)cc1)Nc1cccc(S(=O)(=O)N2CCCCC2)c1	/	/	/	/	.	/
COc1ccc(-c2cc(C(=O)NN)n(-c3ccccc3)n2)cc1	.	?	25.3	.	.	78.3
Fc1ccc(Cn2nnnc2CN2CCC(n3nnc4cc(C(F)(F)F)ccc43)CC2)cc1	?	?	.	?	.	.
Cc1cccc(C)c1OCCCn1c(CCNC(=O)C2CCCCC2)nc2ccccc21	/	/	.	/	/	.
CCNC(=O)CC1C(=O)N(c2ccc(C)cc2)C(=O)N1CCc1sccc1C (centres undefined)	.	.	.	.	.	.
Cc1nn2c(N3CCN(c4ccccn4)CC3)cc(C(C)C)nc2c1-c1ccccc1	3.29µM	?	.	?	.	.
CCOC(=O)C1=C(C(=O)OCC)N(CC)CCC1=O	/	/	/	?	.	/

Screens deposited in PubChem BioAssay by National Center for Advancing Translational Sciences (NCATS).
